Experimental data published in PubChem BioAssay AID2314 (National Center for Advancing Translational Sciences (NCATS), 2010).
Hit rate of the full screen: of about 300,000 compounds, about 37,000 (12%) were called active. Many of the other results were omitted from the sample, so actives are more common in it than they were. Unmarked numbers belong to inactive results. Cut-off read from the data, not from the text of the source: active = max response mostly above about 13% (no sharp cut-off); inactive = mostly below about 14%.

Assay: Cycloheximide Counterscreen for Small Molecule Inhibitors of Shiga Toxin; note: read at 38.3 µM for the half of the compounds with a filed dose; 0% is about no effect
Settings: cell reporter, cycloheximide protein synthesis inhibition counterscreen; active compounds read high
Work on `COc1ccc(-n2nnnc2SCC(=O)NCc2cccs2)cc1` yielded a max response of -3.1%.
For `Cc1ccc(C(=O)Nc2ccc3c(c2)OCO3)cc1S(=O)(=O)N1CCCCC1`, the max response was 19.6% (active).
`Cn1c(=O)c2cn(-c3cccc4ccccc34)cc2n(C)c1=O` gave a max response of 18.7%.
With `N#Cc1ccc(Cn2cc(C(=O)c3ccco3)c3ccccc32)cc1` the max response was 21.7%.
With `CCOCCOC(=O)C1=C(C)NC(=O)NC1c1ccc2c(c1)OCO2` (centres undefined) the max response was -1.93%.
Work on `Cc1ccccc1CSc1nnc(-c2ccccc2)c(=O)[nH]1` yielded a max response of 18.4%.
`Cc1ccc(S(=O)(=O)/N=C(/Nc2ccc3[nH]c(=O)[nH]c3c2)c2ccccc2)cc1` gave a max response of -2.26%.
For `O=C(Nc1nc(-c2cccnc2)cs1)c1ccccc1F`, the max response was 45.8% (active).
`O=C(NNS(=O)(=O)c1ccccc1C(F)(F)F)c1cc2ncc(C(F)(F)F)cc2s1` gave a max response of -2.52%.
For `CN(c1ccccc1)S(=O)(=O)c1cc(C(=O)Nc2nc3ccccc3[nH]2)ccc1Cl`, the max response was 16.5% (active).
For `CC(C)C(=O)Nc1ccc2c(c1)oc1ccccc12`, the max response was 67% (active).
In the case of `Cc1ccc(C)c(S(=O)(=O)Nc2cc(C)on2)c1`, the max response is reported as -1.71%.
Compound `COc1ccccc1-c1c(C)nn2c(C)c(C(C)=O)cnc12` has a max response of -2.56%.
With `NC(=O)C1CCN(C(=O)COc2cccc3cccnc23)CC1` the max response was -4.62%.
Work on `Cc1ccc(S(=O)(=O)N(Cc2ccccc2)c2ccccn2)cc1[N+](=O)[O-]` yielded a max response of 2.38%.
`COC(=O)c1ccccc1NC(=O)C1CCN(S(=O)(=O)c2cc(OC)ccc2OC)CC1` showed a max response of -2.41%.
In the case of `CC(NC(=O)COc1cccnc1[N+](=O)[O-])c1ccc(Cl)cc1Cl` (centres undefined), the max response is reported as -5.73%.
Work on `Cc1cc(C)c2c3c(sc2n1)C(c1ccccc1)C(C#N)=C(N)O3` (centres undefined) yielded a max response of -1.32%.
In the case of `CN(C)CCCN(C(=O)c1ccc(S(=O)(=O)N2CCCCCC2)cc1)c1nc2ccc(Br)cc2s1`, the max response is reported as 11.5% (active).
With `COc1ccc([N+](=O)[O-])cc1NC(=O)c1ccc(N(Cc2ccccc2C)S(C)(=O)=O)cc1` the max response was -0.93%.
`Cc1ccc([N+](=O)[O-])cc1S(=O)(=O)N1CCCN(C)CC1` showed a max response of -0.621%.
Compound `C=CCOC(=O)C(=C)C` has a max response of -1.88%.
Work on `COCCN(C(=S)Nc1cccc(Cl)c1C)C(C)c1ccco1` (centres undefined) yielded a max response of 5.55%.
For `CCOC(=O)c1cnc(SCC(=O)Nc2cccc(OC)c2)nc1N`, the max response was -6%.
For `CCOc1cc(/C=N/NC(=O)CN2CCCCC2)ccc1O`, the max response was -1.36%.
Work on `Cn1c(=O)c2c(nc(NCCc3ccccc3)n2Cc2ccccc2)n(C)c1=O` yielded a max response of -1.53%.
With `COc1cccc(CNC(=O)C2CCCN(c3ncnc4c3nc3n4CCCCC3)C2)c1` (centres undefined) the max response was -1.2%.
Work on `COC(=O)c1nc(NC(=O)c2ccc(F)cc2)n[nH]1` yielded a max response of -1.65%.
`COc1ccc(C)cc1NC(=O)C(Sc1ccccc1)c1ccccc1` (centres undefined) showed a max response of -3.77%.
`CCCNC(=O)COc1coc(CN2CCN(Cc3ccccc3)CC2)cc1=O` showed a max response of -5.17%.
In the case of `CSc1ccc(CCNC(=O)CS(=O)(=O)Cc2nc(-c3ccccc3F)oc2C)cc1`, the max response is reported as -3.5%.
For `COCCN(C(=O)CCC(=O)Nc1nccs1)C(C(=O)NCCC(C)C)c1ccc(F)cc1` (centres undefined), the max response was -2.06%.
For `CC(C)[C@H](NC(=O)N1CCn2c1nc1ccccc12)C(=O)NC1CC1`, the max response was 12.8% (active).
In the case of `Cc1ccc(-c2csc(NC(=O)Cc3cccs3)n2)cc1C`, the max response is reported as 12.4%.
With `C=CCNC(=S)N1CCN(CCN=Cc2c(C)[nH]n(-c3ccc([N+](=O)[O-])cc3)c2=O)CC1` the max response was -1.17%.
For `Cc1cccc(NC(=O)c2cccnc2Cl)n1`, the max response was 24.1% (active).
`COc1ccc(/C=C/C(=O)N2CCCC2)cc1OC` showed a max response of 5.12%.
With `COc1cc(/C=N/n2c(C)n[nH]c2=S)ccc1OCc1ccccc1` the max response was 25.8% (active).
Compound `COc1ccc(C[C@H]2CN3C(=NC[C@H]3C)N2CCNC(=O)CCC2CCCCC2)cc1` has a max response of 5.31%.
For `Cc1nn(-c2ccccc2)c(C)c1NC(=O)COc1ccc(Cl)cc1Cl`, the max response was -1.6%.
Compound `Cc1ccccc1Nc1c([N+](=O)[O-])ccc2nonc12` has a max response of 0.319%.
Work on `O=C(Cc1c(O)c2ccccc2[nH]c1=O)NCc1ccccc1` yielded a max response of -2.53%.
Work on `O=C(Nc1ccccc1N1CCCCC1)c1cccc(F)c1` yielded a max response of 3.77%.
With `CN(C)C(=O)Oc1ccc2c(c1)O/C(=C\c1ccccc1)C2=O` the max response was 44.1% (active).
`CC(C)c1c(C(=O)N/N=C/c2ccccc2C(=O)O)nnn1-c1nonc1N` gave a max response of 23.4%.
For `Cc1cc(NC(=O)c2ccc(F)cc2)ccc1NC(=O)c1ccco1`, the max response was 9.36%.
In the case of `Cc1cc(/C=C(/C#N)C(=O)Nc2ccc(Cl)cc2)c(C)n1-c1cccnc1`, the max response is reported as 1.53%.
For `Cc1ccc(-n2ncc3c2CC(C)(C)CC3NC(=O)CCc2cnn(C)c2)cc1` (centres undefined), the max response was -4.22%.
With `CC(C)C[C@H](NC(=O)N1CC(=O)Nc2ccccc21)C(=O)N[C@H](Cc1ccccc1)C(=O)O` the max response was -1.39%.
With `Cc1ccc(Cn2c(C)c3cnn(CC(=O)NCc4ccccn4)c(=O)c3c2C)cc1` the max response was -3.46%.
Work on `COc1ccccc1NC(=O)C1=C(C)Nc2nc3ccccc3n2C1c1cccs1` (centres undefined) yielded a max response of -6.14%.
`CCOC(=O)N/N=C/c1cccnc1` gave a max response of 11.3%.
In the case of `COc1ncnc2sc3c(c12)CCCC3`, the max response is reported as -0.884%.
`Cc1ccccc1NC(=O)NNC(=O)OC(C)(C)C` gave a max response of -3.59%.
In the case of `O=C(Nc1cccc(-c2nc3ncccc3o2)c1)c1ccco1`, the max response is reported as 29.9% (active).
For `C=CCSC(CC)(CC)C(N)=O`, the max response was -2.64%.
Work on `O=C(COC(=O)c1ccccn1)Nc1cccc2ccccc12` yielded a max response of -1.89%.
Compound `CC(=O)c1sc(NC(=O)C2=NN(c3ccccc3)C(=O)CC2)nc1C` has a max response of -0.878%.
For `O=C(Nc1ccc(Cl)cc1)C1c2cccc[n+]2CC(=O)N1Cc1ccc2c(c1)OCO2` (centres undefined), the max response was 17.1%.
